Assay outcomes (PubChem BioAssay)
An excerpt weighted towards active compounds, which were near 6.9% of everything screened.
Cy5 interf NS3h – counter-screen for HCV NS3 helicase inhibitors: fluorescence interference | fluorescence interference ratio at 100 µM | AID 720488 | 16,000 tested, 6% active | Cy5-dT15 DNA with NS3h; actives lie on both sides; signal over control mean, under 1 quenches;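 active means compound fluorescence over control fluorescence at most 0.8, a quencher, or at least a set upper limit, an enhancer; inactive means ratio between 0.8 and the set upper limit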
NS3h inh CB – blocks HCV NS3 helicase binding to DNA; NS3h Cy5-dT15 DNA binding, fluorescence polarization; inhibition, % at 100 µM; 16,000 tested, 1.6% active; AID 687043;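 active means inhibition above the average over every tested compound plus 3 SD, cut at about 40% in these data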
NS3h confirm – confirmation of hepatitis C virus NS3 helicase inhibitors; shares compounds with NS3h inh CB; NS3h binding to Cy5-dT15 DNA, fluorescence polarization; inhibition, % at 100 µM; 240 tested, 20% active;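 active means percent inhibition of 50% or more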
SSB-DNA FP CB – disrupts E. coli SSB binding to DNA in counter-screen; shares compounds with NS3h inh CB; E. coli SSB binding Cy5-dT15, fluorescence polarization; inhibition, % at 100 µM; 240 tested, 40% active; AID 720486;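 active means inhibition of at least 50%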;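 further: displacers lower Cy5 polarization so higher inhibition means more SSB displaced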
Target sequence (P0AGE0 whole entry, looked up): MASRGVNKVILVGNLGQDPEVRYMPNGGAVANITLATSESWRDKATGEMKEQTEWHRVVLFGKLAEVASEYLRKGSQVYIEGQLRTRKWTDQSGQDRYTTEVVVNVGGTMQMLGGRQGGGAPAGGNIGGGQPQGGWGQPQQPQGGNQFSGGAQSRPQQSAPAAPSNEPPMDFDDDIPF
Cy5 SSB fluor CB – enhances or quenches Cy5-DNA fluorescence with E. coli SSB | fluorescence interference ratio at 100 µM | 240 tested, 8% active | Cy5-dT15/E. coli SSB fluorescence interference; actives lie on both sides | AID 720487 | shares compounds with NS3h inh CB;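 active means fluorescence interference ratio at or above 1.2, signal boosting, or at or below 0.8, signal quenching; inactive means ratio between 0.8 and 1.2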;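 further: ratio of compound well signal to mean negative control signal so 1 means no effect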
Cy5 fluor confirm – Cy5 fluorescence interference, confirmation counter-screen | Cy5-dT15 DNA/NS3h fluorescence interference counterscreen | 240 tested, 44% active | fluorescence interference ratio at 100 µM, hits read low | shares compounds with NS3h inh CB | AID 720489;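 active means fluorescence interference ratio at or below 0.8 quencher or at or above a set limitenhancer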;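 further: ratio of compound fluorescence to mean of negative controls so 1 means no interference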
The depositor's hits bear a star; · = no result shown.

SMILES	Cy5 interf NS3h	NS3h inh CB	NS3h confirm	SSB-DNA FP CB	Cy5 SSB fluor CB	Cy5 fluor confirm
CCOC(=O)c1ccccc1NC(=O)Cc1ccccc1[N+](=O)[O-]	1.1	16	·	·	·	·
C=C(C)C(=O)Oc1ccc(N2C(=O)C=CC2=O)cc1	1	81*	55*	4	0.93	0.92
COCCNC(=O)CN(c1ccc(Br)cc1)S(C)(=O)=O	1	1	·	·	·	·
O=C1NC(=S)S/C1=C\c1ccc(OC(=O)c2ccccc2I)cc1	1	23	·	·	·	·
CCCC(C(=O)O)N1C(=O)/C(=C\c2ccc(-c3ccc([N+](=O)[O-])cc3)o2)SC1=S (stereo not given)	0.86	84*	8	54*	0.82	0.71*
CCN(CC)c1ccc(C(=O)Nc2nccs2)cc1	0.98	13	·	·	·	·
CC1=C(C#N)c2nc(N)c(C#N)c(C)c2/C1=C/c1ccc(-c2cccc(C(=O)O)c2)o1	1.1	121*	71*	152*	0.86	0.99
COCCCNC(=O)CN(c1ccc(C)cc1)S(C)(=O)=O	1.1	2	·	·	·	·
CCOc1cc(/C=C2\SC(=S)N(C(C)C)C2=O)ccc1O	0.89	14	·	·	·	·
O=C(Nc1nc(-c2ccc(Cl)cc2)cs1)c1cccs1	1.2	40	27	19	0.97	0.77*
COc1ccccc1N1C(=O)NC(=O)/C(=C\c2ccc(O)c(O)c2)C1=O	0.97	44*	8	20	0.93	1
COc1ccc(OC(C)C(=O)Nc2ccc(F)cc2)cc1 (stereo not given)	1	10	·	·	·	·
O=C(c1cnn2c1NC(c1ccc3c(c1)OCO3)CC2C(F)(F)F)N1CCN(C(c2ccccc2)c2ccccc2)CC1 (stereo not given)	1.1	6	·	·	·	·
O=C(Nc1cc(Cl)cc(Cl)c1)S(=O)(=O)c1ccccc1	0.95	7	·	·	·	·
COc1ccc(Oc2coc3cc(OC(=O)c4ccccc4Cl)ccc3c2=O)cc1	1	7	·	·	·	·
COc1cc(N)ccc1-n1c(C)ccc1C	0.7*	68*	8	22	0.69*	0.61*
COc1cc(/C=C2\C(=O)NN(c3ccccc3)C2=O)ccc1OCC(=O)O	1.1	11	·	·	·	·
O=C1NC(=O)N(c2ccc(Cl)cc2)C(=O)/C1=C/c1cc(Br)c(O)c([N+](=O)[O-])c1	1.1	22	43	76*	0.91	0.81
Cc1ccc(N=C(NOCc2ccc([N+](=O)[O-])cc2)c2nonc2N)cc1	0.89	8	·	·	·	·
O=C(c1cccc(I)c1)N1CCN(c2ccccn2)CC1	1	6	·	·	·	·
O=C(Nc1ccc(NC(=O)c2ccc(Cl)cc2Cl)cc1)c1ccc(Cl)c(Cl)c1	0.97	-17	·	·	·	·
CCc1ccc(C(=O)CC2(O)C(=O)Nc3ccccc32)cc1 (stereo not given)	1	0	·	·	·	·
O=C(Nc1sc2c(c1C(=O)N1CCCCC1)CCCCC2)c1ccncc1	0.95	-12	·	·	·	·
Cc1ccc2c(c1)C1C=CCC1C(C(=O)O)N2 (stereo not given)	1.2*	94*	75*	106*	1.4*	0.92
O=C(Nc1ncc(Cc2cccc(Cl)c2Cl)s1)C1CC1	1.1	5	·	·	·	·
SMILES	Cy5 interf NS3h	NS3h inh CB	NS3h confirm	SSB-DNA FP CB	Cy5 SSB fluor CB	Cy5 fluor confirm
Cc1ccc(C(=O)Nc2nc(-c3ccccc3)cs2)cc1[N+](=O)[O-]	1	10	·	·	·	·
O=C1NC(=O)N(Cc2ccccc2)C(=O)/C1=C/c1cccs1	0.83	25	·	·	·	·
CCOC(=O)C1=C(O)/C(=C/c2cc(C)n(-c3cccc(Cl)c3)c2C)N=C1C	1	-7	·	·	·	·
COc1ccc(C(=O)Nc2ccc(C(C)C)cc2)cc1[N+](=O)[O-]	0.98	7	·	·	·	·
O=c1[nH]c(=S)n(-c2ccccc2F)c(O)c1C=C1C=CC=N1	0.57*	114*	48	128*	0.74*	0.6*
CCNC(=O)CNC(=O)CNS(=O)(=O)c1ccc(C)cc1	0.99	3	·	·	·	·
CC1=CCCC(C)(C)C1C(=O)CC(C)Nc1ccccc1 (stereo not given)	0.87	2	·	·	·	·
COc1ccc(C(=O)Nc2cc(C)nc3ccccc23)cc1OC	0.94	1	·	·	·	·
COc1ccc(-n2nc3ccc(NC(=O)COc4ccccc4Cl)cc3n2)cc1	1	0	·	·	·	·
NC1=NC(=O)/C(=C/c2ccccc2OCc2ccc([N+](=O)[O-])cc2)S1	0.97	-7	·	·	·	·
COc1cc2c(cc1OC)C(C)N(CCC(=O)O)CC2 (stereo not given)	1.1	-6	·	·	·	·
CCOC(=O)c1cocc1C(=O)Nc1ccccc1C(=O)O	1.1	0	·	·	·	·
O=C(O)CCn1c(O)c(C2=c3cc([N+](=O)[O-])ccc3=NC2=O)sc1=S	0.94	28	9	28	0.93	0.77*
Cn1c2ccc(CC(N)=O)cc2c2cc(CC(N)=O)ccc21	1.2	44*	2	8	1.1	0.84
O=C1/C(=C/c2ccc(Br)o2)SC(=S)N1c1cccc(C(F)(F)F)c1	0.86	3	·	·	·	·
COc1ccc(C2N(Cc3ccccc3)CCN2Cc2ccccc2)cc1OC	0.91	12	·	·	·	·
O=C1NC(=S)S/C1=C/c1ccc(OCc2ccc(Cl)cc2)cc1	0.97	19	·	·	·	·
O=C1ON=C(c2ccccc2)/C1=C\c1ccc(OCc2ccccc2)cc1	1	40	3	9	0.96	0.75*
O=C1c2ccccc2NC(c2ccc(O)cc2)N1c1ccc(Cl)cc1 (stereo not given)	0.95	6	·	·	·	·
O=C(CCN1C(=O)/C(=C/c2ccc(F)cc2)SC1=S)Nc1ncc(Cc2ccc(Cl)cc2)s1	0.94	46*	4	10	0.96	1
CCNC(=O)C(=O)Nc1ccc(OC)cc1	0.96	-7	·	·	·	·
Cc1cc(C(=O)O)ccc1-n1c(C)ccc1C	1.4*	101*	100*	108*	0.93	0.98
C=CCOc1ccc(/C=C2\SC(=S)N(c3ccc([N+](=O)[O-])cc3)C2=O)cc1OC	1	4	·	·	·	·
O=C(Nc1ccccc1)C(=O)Nc1ccc(F)cc1	0.96	8	·	·	·	·
O=C(N/N=C\c1ccc(Cl)cc1)c1ccc(O)cc1	0.93	0	·	·	·	·
SMILES	Cy5 interf NS3h	NS3h inh CB	NS3h confirm	SSB-DNA FP CB	Cy5 SSB fluor CB	Cy5 fluor confirm
CN(C)c1ccc(NC(=O)c2ccccc2F)cc1	0.99	8	·	·	·	·
O=C(/C=C/c1c[nH]c2ccccc12)c1ccc([N+](=O)[O-])cc1	0.99	43*	28	15	0.95	0.99
C=CCOc1ccc(/C=C2\SC(=S)N(Cc3ccccc3)C2=O)cc1OC	1	4	·	·	·	·
Cc1cc(C)nc(N=C(N)Nc2ccc(C(=O)O)cc2)n1	1.1	-14	·	·	·	·
O=C1C(=O)N(c2nc3ccccc3s2)C(c2ccccc2F)C1=C(O)c1ccccc1 (stereo not given)	0.95	6	·	·	·	·
Cc1ccc([N+](=O)[O-])cc1N1C(=O)C=CC1=O	1.1	87*	44	-3	0.94	0.76*
COc1ccc2occ(C(=O)c3ccc(N)cc3)c2c1	1.1	40	7	19	0.87	0.85
NS(=O)(=O)c1ccc(NC(=S)NC(=O)c2ccccc2)cc1	1	50*	37	83*	1	1
COc1cc(/C=C2/SC(=S)N(CCc3ccc(OC)c(OC)c3)C2=O)ccc1O	1	0	·	·	·	·
CCOC(=O)c1c(-c2ccccc2)oc2ccc(OC(=O)c3cccc([N+](=O)[O-])c3)cc12	0.88	15	·	·	·	·
